# According to paper PMC7156710, “The Sox2 transcription factor binds RNA”:
# How the values were obtained:
# Test in all cases: fluorescence anisotropy; 10 mM Tris-HEPES pH 7.5, 8% Ficoll, 0.05% NP-40, 135 mM KCl, 15 mM NaCl, 1 mM DTT, 0.1 mg/mL BSA; 2 nM DNA or 3 nM RNA; low values mean tight binding
# Details in all cases: protein: recombinant; tags: N-terminal His6 and thrombin site, not removed; label: 3' fluorescein; hairpin; structured_RNA
# [1] = molecular target: Sox2-HMG (His6 retained) E78A (Homo sapiens, UniProt P48431 38-121, E78A)
# Summary of the method: (§1)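 Alanine-substituted Sox2-HMG domains were made by site-directed mutagenesis and Ni-NTA purified with the His6 tag retained. They were titrated against 2 nM fluorescein-labeled DNA or 3 nM fluorescein-labeled RNA in Tris-HEPES pH 7.5 binding buffer for at least 1 h. Polarization was read on a CLARIOstar, with triplicate titrations each read three times. Dissociation constants were fit in Kaleidagraph and expressed as the mutant-to-wild-type ratio.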
# [2] = molecular target: Sox2-HMG (His6 retained) S72A (Homo sapiens, UniProt P48431 38-121, S72A)
# Summary of the method: as §1
# [3] = molecular target: Sox2-HMG (His6 retained) E104A (Homo sapiens, UniProt P48431 38-121, E104A)
# Summary of the method: as §1
# [4] = molecular target: Sox2-HMG (His6 retained) K58A (Homo sapiens, UniProt P48431 38-121, K58A)
# Summary of the method: as §1
# [5] = molecular target: Sox2-HMG (His6 retained) H67A (Homo sapiens, UniProt P48431 38-121, H67A)
# Summary of the method: as §1
# [6] = molecular target: Sox2-HMG (His6 retained) K42A (Homo sapiens, UniProt P48431 38-121, K42A)
# Summary of the method: as §1
# [7] = molecular target: Sox2-HMG (His6 retained) M45A (Homo sapiens, UniProt P48431 38-121, M45A)
# Summary of the method: as §1
# [8] = molecular target: Sox2-HMG (His6 retained) N63A (Homo sapiens, UniProt P48431 38-121, N63A)
# Summary of the method: as §1
# [9] = molecular target: Sox2-HMG (His6 retained) K115A (Homo sapiens, UniProt P48431 38-121, K115A)
# Summary of the method: as §1
# [10] = molecular target: Sox2-HMG (His6 retained) E70A (Homo sapiens, UniProt P48431 38-121, E70A)
# Summary of the method: as §1
# [11] = molecular target: Sox2-HMG (His6 retained) K87A (Homo sapiens, UniProt P48431 38-121, K87A)
# Summary of the method: as §1
# [12] = molecular target: Sox2-HMG (His6 retained) W79A (Homo sapiens, UniProt P48431 38-121, W79A)
# Summary of the method: as §1
# [13] = molecular target: Sox2-HMG (His6 retained) E62A (Homo sapiens, UniProt P48431 38-121, E62A)
# Summary of the method: as §1
# [14] = molecular target: Sox2-HMG (His6 retained) R114A (Homo sapiens, UniProt P48431 38-121, R114A)
# Summary of the method: as §1
# [15] = molecular target: Sox2-HMG (His6 retained) S69A (Homo sapiens, UniProt P48431 38-121, S69A)
# Summary of the method: as §1
# [16] = molecular target: Sox2-HMG (His6 retained) R96A (Homo sapiens, UniProt P48431 38-121, R96A)
# Summary of the method: as §1
# [17] = molecular target: Sox2-HMG (His6 retained) R40A (Homo sapiens, UniProt P48431 38-121, R40A)
# Summary of the method: as §1
# [18] = molecular target: Sox2-HMG (His6 retained) W51A (Homo sapiens, UniProt P48431 38-121, W51A)
# Summary of the method: as §1
# [19] = molecular target: Sox2-HMG (His6 retained) S83A (Homo sapiens, UniProt P48431 38-121, S83A)
# Summary of the method: as §1
# [20] = molecular target: Sox2-HMG (His6 retained) R111A (Homo sapiens, UniProt P48431 38-121, R111A)
# Summary of the method: as §1
# [21] = molecular target: Sox2-HMG (His6 retained) E84A (Homo sapiens, UniProt P48431 38-121, E84A)
# Summary of the method: as §1
# [22] = molecular target: Sox2-HMG (His6 retained) K95A (Homo sapiens, UniProt P48431 38-121, K95A)
# Summary of the method: as §1
# [23] = molecular target: Sox2-HMG (His6 retained) F48A (Homo sapiens, UniProt P48431 38-121, F48A)
# Summary of the method: as §1
# [24] = molecular target: Sox2-HMG (His6 retained) R74A (Homo sapiens, UniProt P48431 38-121, R74A)
# Summary of the method: as §1
# [25] = molecular target: Sox2-HMG (His6 retained) Q61A (Homo sapiens, UniProt P48431 38-121, Q61A)
# Summary of the method: as §1
# [26] = molecular target: Sox2-HMG (His6 retained) R88A (Homo sapiens, UniProt P48431 38-121, R88A)
# Summary of the method: as §1
# [27] = molecular target: Sox2-HMG (His6 retained) K73A (Homo sapiens, UniProt P48431 38-121, K73A)
# Summary of the method: as §1
# [28] = molecular target: Sox2-HMG (His6 retained) E86A (Homo sapiens, UniProt P48431 38-121, E86A)
# Summary of the method: as §1
# [29] = molecular target: Sox2-HMG (His6 retained) R53A (Homo sapiens, UniProt P48431 38-121, R53A)
# Summary of the method: as §1
# [30] = molecular target: Sox2-HMG (His6 retained) R113A (Homo sapiens, UniProt P48431 38-121, R113A)
# Summary of the method: as §1
# [31] = molecular target: Sox2-HMG (His6 retained) T85A (Homo sapiens, UniProt P48431 38-121, T85A)
# Summary of the method: as §1
# [32] = molecular target: Sox2-HMG (His6 retained) M49A (Homo sapiens, UniProt P48431 38-121, M49A)
# Summary of the method: as §1
# [33] = molecular target: Sox2-HMG (His6 retained) R56A (Homo sapiens, UniProt P48431 38-121, R56A)
# Summary of the method: as §1
# [34] = molecular target: Sox2-HMG (His6 retained) K80A (Homo sapiens, UniProt P48431 38-121, K80A)
# Summary of the method: as §1
# [35] = molecular target: Sox2-HMG (His6 retained) Y110A (Homo sapiens, UniProt P48431 38-121, Y110A)
# Summary of the method: as §1
# [36] = molecular target: Sox2-HMG (His6 retained) K103A (Homo sapiens, UniProt P48431 38-121, K103A)
# Summary of the method: as §1
# [37] = molecular target: Sox2-HMG (His6 retained) K109A (Homo sapiens, UniProt P48431 38-121, K109A)
# Summary of the method: as §1
# [38] = molecular target: Sox2-HMG (His6 retained) R43A (Homo sapiens, UniProt P48431 38-121, R43A)
# Summary of the method: as §1
# [39] = molecular target: Sox2-HMG (His6 retained) R57A (Homo sapiens, UniProt P48431 38-121, R57A)
# Summary of the method: as §1
# [40] = molecular target: Sox2-HMG (His6 retained) R98A (Homo sapiens, UniProt P48431 38-121, R98A)
# Summary of the method: as §1
# [41] = molecular target: Sox2-HMG (His6 retained) N68A (Homo sapiens, UniProt P48431 38-121, N68A)
# Summary of the method: as §1
# [42] = molecular target: Sox2-HMG (His6 retained) P112A (Homo sapiens, UniProt P48431 38-121, P112A)
# Summary of the method: as §1
# [43] = molecular target: Sox2-HMG (His6 retained) N46A (Homo sapiens, UniProt P48431 38-121, N46A)
# Summary of the method: as §1
# [44] = molecular target: Sox2-HMG (His6 retained) K65A (Homo sapiens, UniProt P48431 38-121, K65A)
# Summary of the method: as §1
# [45] = molecular target: Sox2-HMG (His6 retained) H101A (Homo sapiens, UniProt P48431 38-121, H101A)
# Summary of the method: as §1
# [46] = molecular target: Sox2-HMG (His6 retained) P64A (Homo sapiens, UniProt P48431 38-121, P64A)
# Summary of the method: as §1
# [47] = molecular target: Sox2-HMG (His6 retained) M66A (Homo sapiens, UniProt P48431 38-121, M66A)
# Summary of the method: as §1
# [48] = molecular target: Sox2-HMG (His6 retained) H105A (Homo sapiens, UniProt P48431 38-121, H105A)
# Summary of the method: as §1
# Sox2-HMG (His6 retained) N46A, sequence (P48431 other isoform, or with tags, fused parts or gaps N46A | N46A N46A): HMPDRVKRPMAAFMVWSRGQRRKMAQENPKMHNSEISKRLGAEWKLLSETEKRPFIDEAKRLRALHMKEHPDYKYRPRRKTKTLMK
# Sox2-HMG (His6 retained) M45A, sequence (P48431 other isoform, or with tags, fused parts or gaps M45A | M45A M45A): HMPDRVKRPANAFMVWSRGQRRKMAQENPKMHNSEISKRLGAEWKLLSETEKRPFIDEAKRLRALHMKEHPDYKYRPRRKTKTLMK
# Sox2-HMG (His6 retained) E78A, sequence (P48431 other isoform, or with tags, fused parts or gaps E78A | E78A E78A): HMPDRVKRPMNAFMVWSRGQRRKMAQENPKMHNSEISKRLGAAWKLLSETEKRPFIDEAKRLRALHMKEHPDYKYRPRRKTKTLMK
# Sox2-HMG (His6 retained) E84A, sequence (P48431 other isoform, or with tags, fused parts or gaps E84A | E84A E84A): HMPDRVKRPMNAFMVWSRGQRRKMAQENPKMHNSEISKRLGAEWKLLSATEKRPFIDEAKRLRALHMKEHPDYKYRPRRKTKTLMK
# Sox2-HMG (His6 retained) E86A, sequence (P48431 other isoform, or with tags, fused parts or gaps E86A | E86A E86A): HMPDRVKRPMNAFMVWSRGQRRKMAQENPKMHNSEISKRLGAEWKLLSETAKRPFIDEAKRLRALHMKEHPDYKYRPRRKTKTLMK
# Sox2-HMG (His6 retained) W79A, sequence (P48431 other isoform, or with tags, fused parts or gaps W79A | W79A W79A): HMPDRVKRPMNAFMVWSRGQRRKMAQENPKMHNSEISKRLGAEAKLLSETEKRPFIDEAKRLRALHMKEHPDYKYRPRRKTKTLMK
# Sox2-HMG (His6 retained) S72A, sequence (P48431 other isoform, or with tags, fused parts or gaps S72A | S72A S72A): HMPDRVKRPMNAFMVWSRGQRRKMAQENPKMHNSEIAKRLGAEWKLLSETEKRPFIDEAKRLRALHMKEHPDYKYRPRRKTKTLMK
# Sox2-HMG (His6 retained) R53A, sequence (P48431 other isoform, or with tags, fused parts or gaps R53A | R53A R53A): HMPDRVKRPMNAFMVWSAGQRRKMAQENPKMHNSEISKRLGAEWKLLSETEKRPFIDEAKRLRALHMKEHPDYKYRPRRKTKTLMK
# Sox2-HMG (His6 retained) R98A, sequence (P48431 other isoform, or with tags, fused parts or gaps R98A | R98A R98A): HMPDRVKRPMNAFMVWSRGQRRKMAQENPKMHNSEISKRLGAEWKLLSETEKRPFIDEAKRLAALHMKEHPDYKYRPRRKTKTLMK
# Sox2-HMG (His6 retained) Q61A, sequence (P48431 other isoform, or with tags, fused parts or gaps Q61A | Q61A Q61A): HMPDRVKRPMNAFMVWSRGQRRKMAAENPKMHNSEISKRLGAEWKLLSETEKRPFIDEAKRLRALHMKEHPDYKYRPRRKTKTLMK
# Sox2-HMG (His6 retained) W51A, sequence (P48431 other isoform, or with tags, fused parts or gaps W51A | W51A W51A): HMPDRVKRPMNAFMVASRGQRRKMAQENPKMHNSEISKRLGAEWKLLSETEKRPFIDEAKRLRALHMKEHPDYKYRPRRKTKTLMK
# Sox2-HMG (His6 retained) P64A, sequence (P48431 other isoform, or with tags, fused parts or gaps P64A | P64A P64A): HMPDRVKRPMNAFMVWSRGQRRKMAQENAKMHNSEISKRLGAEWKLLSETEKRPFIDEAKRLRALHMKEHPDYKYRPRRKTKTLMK
# Sox2-HMG (His6 retained) N68A, sequence (P48431 other isoform, or with tags, fused parts or gaps N68A | N68A N68A): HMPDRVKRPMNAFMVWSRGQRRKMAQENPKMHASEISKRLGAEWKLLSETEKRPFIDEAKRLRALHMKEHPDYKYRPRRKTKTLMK
# Sox2-HMG (His6 retained) H67A, sequence (P48431 other isoform, or with tags, fused parts or gaps H67A | H67A H67A): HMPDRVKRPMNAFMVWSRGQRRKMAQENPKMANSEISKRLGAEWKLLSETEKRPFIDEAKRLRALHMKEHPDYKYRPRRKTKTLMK
# Sox2-HMG (His6 retained) N63A, sequence (P48431 other isoform, or with tags, fused parts or gaps N63A | N63A N63A): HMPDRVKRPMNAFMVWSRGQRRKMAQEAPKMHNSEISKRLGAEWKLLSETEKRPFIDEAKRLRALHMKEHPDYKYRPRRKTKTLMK
# Sox2-HMG (His6 retained) E70A, sequence (P48431 other isoform, or with tags, fused parts or gaps E70A | E70A E70A): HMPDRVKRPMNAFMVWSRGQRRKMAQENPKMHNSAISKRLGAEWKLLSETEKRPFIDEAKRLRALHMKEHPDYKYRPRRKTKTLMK
# Sox2-HMG (His6 retained) K80A, sequence (P48431 other isoform, or with tags, fused parts or gaps K80A | K80A K80A): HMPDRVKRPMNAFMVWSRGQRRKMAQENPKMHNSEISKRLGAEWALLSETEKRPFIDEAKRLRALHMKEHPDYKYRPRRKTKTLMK
# Sox2-HMG (His6 retained) Y110A, sequence (P48431 other isoform, or with tags, fused parts or gaps Y110A | Y110A Y110A): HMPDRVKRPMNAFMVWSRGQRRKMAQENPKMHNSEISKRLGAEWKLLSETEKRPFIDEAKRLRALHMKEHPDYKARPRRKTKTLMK
# Sox2-HMG (His6 retained) M66A, sequence (P48431 other isoform, or with tags, fused parts or gaps M66A | M66A M66A): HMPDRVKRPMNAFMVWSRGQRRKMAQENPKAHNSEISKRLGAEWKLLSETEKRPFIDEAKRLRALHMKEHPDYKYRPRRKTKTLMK
# Sox2-HMG (His6 retained) F48A, sequence (P48431 other isoform, or with tags, fused parts or gaps F48A | F48A F48A): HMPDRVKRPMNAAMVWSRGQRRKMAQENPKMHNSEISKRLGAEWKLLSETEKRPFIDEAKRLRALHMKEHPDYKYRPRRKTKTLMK
# Sox2-HMG (His6 retained) R43A, sequence (P48431 other isoform, or with tags, fused parts or gaps R43A | R43A R43A): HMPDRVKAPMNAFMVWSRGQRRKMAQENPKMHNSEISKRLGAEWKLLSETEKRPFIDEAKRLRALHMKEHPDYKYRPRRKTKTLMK
# Sox2-HMG (His6 retained) R74A, sequence (P48431 other isoform, or with tags, fused parts or gaps R74A | R74A R74A): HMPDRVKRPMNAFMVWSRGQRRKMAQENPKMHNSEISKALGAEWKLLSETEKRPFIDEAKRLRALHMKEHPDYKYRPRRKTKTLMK
# Sox2-HMG (His6 retained) E104A, sequence (P48431 other isoform, or with tags, fused parts or gaps E104A | E104A E104A): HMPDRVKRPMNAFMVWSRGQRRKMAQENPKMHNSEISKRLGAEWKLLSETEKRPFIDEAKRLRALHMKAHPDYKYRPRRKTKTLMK
# Sox2-HMG (His6 retained) S69A, sequence (P48431 other isoform, or with tags, fused parts or gaps S69A | S69A S69A): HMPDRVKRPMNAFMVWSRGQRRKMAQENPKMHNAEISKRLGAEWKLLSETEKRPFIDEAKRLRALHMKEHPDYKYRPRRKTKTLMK
# Sox2-HMG (His6 retained) E62A, sequence (P48431 other isoform, or with tags, fused parts or gaps E62A | E62A E62A): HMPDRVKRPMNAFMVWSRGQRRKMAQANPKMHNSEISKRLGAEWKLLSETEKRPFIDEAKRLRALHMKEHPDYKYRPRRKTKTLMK
# Sox2-HMG (His6 retained) K58A, sequence (P48431 other isoform, or with tags, fused parts or gaps K58A | K58A K58A): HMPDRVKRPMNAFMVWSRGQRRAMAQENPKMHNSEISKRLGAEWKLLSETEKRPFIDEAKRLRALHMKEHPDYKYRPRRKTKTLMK
# Sox2-HMG (His6 retained) K73A, sequence (P48431 other isoform, or with tags, fused parts or gaps K73A | K73A K73A): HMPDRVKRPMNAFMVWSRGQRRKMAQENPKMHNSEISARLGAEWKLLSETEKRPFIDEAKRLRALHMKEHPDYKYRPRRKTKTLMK
# Sox2-HMG (His6 retained) R57A, sequence (P48431 other isoform, or with tags, fused parts or gaps R57A | R57A R57A): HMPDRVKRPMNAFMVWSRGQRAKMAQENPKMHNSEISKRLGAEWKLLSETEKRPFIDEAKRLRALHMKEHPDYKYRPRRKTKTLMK
# Sox2-HMG (His6 retained) R56A, sequence (P48431 other isoform, or with tags, fused parts or gaps R56A | R56A R56A): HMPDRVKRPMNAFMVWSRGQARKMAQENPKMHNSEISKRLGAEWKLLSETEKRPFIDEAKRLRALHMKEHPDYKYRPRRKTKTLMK
# Sox2-HMG (His6 retained) R113A, sequence (P48431 other isoform, or with tags, fused parts or gaps R113A | R113A R113A): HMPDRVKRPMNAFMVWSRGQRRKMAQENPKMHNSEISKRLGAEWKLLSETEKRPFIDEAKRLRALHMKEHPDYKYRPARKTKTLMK
# Sox2-HMG (His6 retained) H105A, sequence (P48431 other isoform, or with tags, fused parts or gaps H105A | H105A H105A): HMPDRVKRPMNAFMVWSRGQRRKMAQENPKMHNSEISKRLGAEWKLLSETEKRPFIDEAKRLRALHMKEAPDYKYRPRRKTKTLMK
# Sox2-HMG (His6 retained) R114A, sequence (P48431 other isoform, or with tags, fused parts or gaps R114A | R114A R114A): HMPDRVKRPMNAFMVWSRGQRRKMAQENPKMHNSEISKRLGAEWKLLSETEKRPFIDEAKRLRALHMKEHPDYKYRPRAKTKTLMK
# Sox2-HMG (His6 retained) K103A, sequence (P48431 other isoform, or with tags, fused parts or gaps K103A | K103A K103A): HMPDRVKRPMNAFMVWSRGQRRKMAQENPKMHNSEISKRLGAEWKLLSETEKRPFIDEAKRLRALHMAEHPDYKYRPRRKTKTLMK
# Sox2-HMG (His6 retained) K87A, sequence (P48431 other isoform, or with tags, fused parts or gaps K87A | K87A K87A): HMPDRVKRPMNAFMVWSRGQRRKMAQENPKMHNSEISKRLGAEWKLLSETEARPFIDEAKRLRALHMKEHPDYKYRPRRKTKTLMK
# Sox2-HMG (His6 retained) K42A, sequence (P48431 other isoform, or with tags, fused parts or gaps K42A | K42A K42A): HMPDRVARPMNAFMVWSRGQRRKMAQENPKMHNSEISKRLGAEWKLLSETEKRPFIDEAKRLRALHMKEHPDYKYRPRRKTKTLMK
# Sox2-HMG (His6 retained) R40A, sequence (P48431 other isoform, or with tags, fused parts or gaps R40A | R40A R40A): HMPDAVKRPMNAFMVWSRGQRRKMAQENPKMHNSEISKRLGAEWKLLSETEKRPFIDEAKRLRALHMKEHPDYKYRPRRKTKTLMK
# Sox2-HMG (His6 retained) P112A, sequence (P48431 other isoform, or with tags, fused parts or gaps P112A | P112A P112A): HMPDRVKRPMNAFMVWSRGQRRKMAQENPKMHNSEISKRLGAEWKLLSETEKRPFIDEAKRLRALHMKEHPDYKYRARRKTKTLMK
# Sox2-HMG (His6 retained) T85A, sequence (P48431 other isoform, or with tags, fused parts or gaps T85A | T85A T85A): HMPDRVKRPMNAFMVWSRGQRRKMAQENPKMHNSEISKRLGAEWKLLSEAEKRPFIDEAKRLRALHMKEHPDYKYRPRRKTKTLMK
# Sox2-HMG (His6 retained) K109A, sequence (P48431 other isoform, or with tags, fused parts or gaps K109A | K109A K109A): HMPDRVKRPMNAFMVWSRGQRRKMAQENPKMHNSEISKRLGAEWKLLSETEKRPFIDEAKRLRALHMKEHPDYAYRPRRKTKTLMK
# Sox2-HMG (His6 retained) K95A, sequence (P48431 other isoform, or with tags, fused parts or gaps K95A | K95A K95A): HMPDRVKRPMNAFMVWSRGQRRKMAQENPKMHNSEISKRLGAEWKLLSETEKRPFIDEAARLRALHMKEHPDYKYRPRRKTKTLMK
# Sox2-HMG (His6 retained) H101A, sequence (P48431 other isoform, or with tags, fused parts or gaps H101A | H101A H101A): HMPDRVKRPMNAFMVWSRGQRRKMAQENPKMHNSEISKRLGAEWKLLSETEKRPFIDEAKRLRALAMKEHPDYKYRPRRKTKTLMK
# Sox2-HMG (His6 retained) R88A, sequence (P48431 other isoform, or with tags, fused parts or gaps R88A | R88A R88A): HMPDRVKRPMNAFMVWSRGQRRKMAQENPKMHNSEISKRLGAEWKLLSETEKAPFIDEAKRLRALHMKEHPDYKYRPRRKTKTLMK
# Sox2-HMG (His6 retained) K65A, sequence (P48431 other isoform, or with tags, fused parts or gaps K65A | K65A K65A): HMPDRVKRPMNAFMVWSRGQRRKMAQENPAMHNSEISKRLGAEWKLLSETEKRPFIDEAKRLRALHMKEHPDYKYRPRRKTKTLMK
# Sox2-HMG (His6 retained) S83A, sequence (P48431 other isoform, or with tags, fused parts or gaps S83A | S83A S83A): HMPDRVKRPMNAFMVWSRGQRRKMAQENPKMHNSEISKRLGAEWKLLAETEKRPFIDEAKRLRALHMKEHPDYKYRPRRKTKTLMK
# Sox2-HMG (His6 retained) K115A, sequence (P48431 other isoform, or with tags, fused parts or gaps K115A | K115A K115A): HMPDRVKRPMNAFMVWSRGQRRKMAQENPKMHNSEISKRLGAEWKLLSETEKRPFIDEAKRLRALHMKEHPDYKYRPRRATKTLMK
# Sox2-HMG (His6 retained) M49A, sequence (P48431 other isoform, or with tags, fused parts or gaps M49A | M49A M49A): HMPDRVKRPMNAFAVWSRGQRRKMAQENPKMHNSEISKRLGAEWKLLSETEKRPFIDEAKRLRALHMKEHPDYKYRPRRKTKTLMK
sequence,measurement,setting,value
GGUCUUAAGGUGCGGGCGAAAGUCUGUACCUCUGGGACC,binding signal,[1],0.9 ± 0.5 Kd(mutant)/Kd(WT)
same,binding signal,[2],1 ± 0.6 Kd(mutant)/Kd(WT)
same,binding signal,[3],1 ± 0.5 Kd(mutant)/Kd(WT)
same,binding signal,[4],0.8 ± 0.4 Kd(mutant)/Kd(WT)
same,binding signal,[5],3.7 ± 1.7 Kd(mutant)/Kd(WT)
same,binding signal,[6],7.9 ± 2.7 Kd(mutant)/Kd(WT)
same,binding signal,[7],0.9 ± 0.5 Kd(mutant)/Kd(WT)
same,binding signal,[8],1.3 ± 0.2 Kd(mutant)/Kd(WT)
same,binding signal,[9],3.6 ± 1.4 Kd(mutant)/Kd(WT)
same,binding signal,[10],1.2 ± 0.4 Kd(mutant)/Kd(WT)
same,binding signal,[11],4.1 ± 1.4 Kd(mutant)/Kd(WT)
same,binding signal,[12],50 ± 19 Kd(mutant)/Kd(WT)
same,binding signal,[13],1.6 ± 0.8 Kd(mutant)/Kd(WT)
same,binding signal,[14],9.2 ± 2.3 Kd(mutant)/Kd(WT)
same,binding signal,[15],1.6 ± 0.5 Kd(mutant)/Kd(WT)
same,binding signal,[16],0.8 ± 0.3 Kd(mutant)/Kd(WT)
same,binding signal,[17],2.7 ± 0.3 Kd(mutant)/Kd(WT)
same,binding signal,[18],78 ± 13 Kd(mutant)/Kd(WT)
same,binding signal,[19],1.8 ± 0.6 Kd(mutant)/Kd(WT)
same,binding signal,[20],2.2 ± 1.2 Kd(mutant)/Kd(WT)
same,binding signal,[21],0.9 ± 0.5 Kd(mutant)/Kd(WT)
same,binding signal,[22],3.2 ± 1.2 Kd(mutant)/Kd(WT)
same,binding signal,[23],16 ± 2 Kd(mutant)/Kd(WT)
same,binding signal,[24],0.9 ± 0.5 Kd(mutant)/Kd(WT)
same,binding signal,[25],0.8 ± 0.5 Kd(mutant)/Kd(WT)
same,binding signal,[26],0.7 ± 0.2 Kd(mutant)/Kd(WT)
same,binding signal,[27],6.9 ± 0.2 Kd(mutant)/Kd(WT)
same,binding signal,[28],0.9 ± 0.6 Kd(mutant)/Kd(WT)
same,binding signal,[29],1.7 ± 0.6 Kd(mutant)/Kd(WT)
same,binding signal,[30],3.1 ± 1.3 Kd(mutant)/Kd(WT)
same,binding signal,[31],0.9 ± 0.3 Kd(mutant)/Kd(WT)
same,binding signal,[32],0.7 ± 0.4 Kd(mutant)/Kd(WT)
same,binding signal,[33],3 ± 0.3 Kd(mutant)/Kd(WT)
same,binding signal,[34],40 ± 15 Kd(mutant)/Kd(WT)
same,binding signal,[35],1.7 ± 0.6 Kd(mutant)/Kd(WT)
same,binding signal,[36],2.5 ± 1.1 Kd(mutant)/Kd(WT)
same,binding signal,[37],7.4 ± 2.5 Kd(mutant)/Kd(WT)
same,binding signal,[38],2.8 ± 0.6 Kd(mutant)/Kd(WT)
same,binding signal,[39],1.3 ± 0.5 Kd(mutant)/Kd(WT)
same,binding signal,[40],5.5 ± 1.9 Kd(mutant)/Kd(WT)
same,binding signal,[41],1 ± 0.1 Kd(mutant)/Kd(WT)
same,binding signal,[42],1.8 ± 0.8 Kd(mutant)/Kd(WT)
same,binding signal,[43],3.5 ± 1.1 Kd(mutant)/Kd(WT)
same,binding signal,[44],2.6 ± 0.7 Kd(mutant)/Kd(WT)
same,binding signal,[45],2.2 ± 0.9 Kd(mutant)/Kd(WT)
same,binding signal,[46],2 ± 0.7 Kd(mutant)/Kd(WT)
same,binding signal,[47],1.3 ± 0.5 Kd(mutant)/Kd(WT)
same,binding signal,[48],2 ± 1 Kd(mutant)/Kd(WT)
